PubChem BioAssay (NCATS)
Values joined by “and” are separate entries in the source; they are usually repeats but may differ in a detail not shown here. Equal entries are not always repeated. Results filed as inconclusive are left out. Active and inactive are the calls of the source. The call rests on the fitted dose curve; in most records, active means well fitted inhibition curve with a large enough effect; inconclusive means small, poorly fitted or top-dose-only effect; inactive means flat fitted curve, though single readings scatter.

Tests used:
[1] = tested on: KB-3-1; assay: Cytotoxic Profiling of Annotated Libraries Using Quantitative High-Throughput Screening (AID 1296008); settings: Five cell lines viability, CellTiter-Glo ATP luminescence, 48-72 h; max response: stronger effect = lower value
Procedure, shortened: (§1)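 Compounds were pin-transferred onto cells and incubated 48 or 72 hr at 37 degree Celsius, 95% humidity. CellTiter-Glo was added, plates sat 10 min at room temperature, then ATP-coupled luminescence was imaged as the viability read-out.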

[2] = tested on: NIH3T3; assay: as above; settings: Five cell lines viability, CellTiter-Glo ATP luminescence, 48-72 h; max response: stronger effect = lower value
Procedure, shortened: as §1

[3] = tested on: CRL-7250; assay: qHTS assay to identify novel small-molecules to repurpose for Merkel cell carcinoma treatment (AID 1296009); settings: MCC and control cell lines, CellTiter-Glo viability, 72 h; at 44.8 µM (top of the series) unless noted
Procedure, shortened: (§2)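 Cells exposed to NPC (8-point) and MIPE (11-point) compound dilutions for 72 hr at 37 degree celsius; viability read by CellTiter-Glo luminescence, normalized to no-cell and DMSO in-plate controls.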

[4] = tested on: HACAT; assay: as above; settings: MCC and control cell lines, CellTiter-Glo viability, 72 h; at 44.8 µM (top of the series) unless noted
Procedure, shortened: as §2

[5] = tested on: HEK293T; assay: as above; settings: MCC and control cell lines, CellTiter-Glo viability, 72 h; at 44.8 µM (top of the series)
Procedure, shortened: as §2

[6] = tested on: MCC-13; assay: as above; settings: MCC and control cell lines, CellTiter-Glo viability, 72 h; series mostly up to 46 µM
Procedure, shortened: as §2

[7] = tested on: MCC-26; assay: as above; settings: MCC and control cell lines, CellTiter-Glo viability, 72 h; series mostly up to 46 µM
Procedure, shortened: as §2

[8] = tested on: MKL-1; assay: as above; settings: MCC and control cell lines, CellTiter-Glo viability, 72 h; series mostly up to 46 µM
Procedure, shortened: as §2

[9] = tested on: MKL-2; assay: as above; settings: MCC and control cell lines, CellTiter-Glo viability, 72 h; series mostly up to 46 µM
Procedure, shortened: as §2

[10] = tested on: NIH3T3; assay: as above; settings: MCC and control cell lines, CellTiter-Glo viability, 72 h; at 44.8 µM (top of the series) unless noted
Procedure, shortened: as §2
Further: nearly all actives have a fitted effect of over 60% in size.
On the % scale 0 is the no-effect control and ±100 the full control effect.

NC(=O)CN1CCCC1=O
inactive: max response [1] 4.93% | max response [2] -0.768% | outcome [3] | outcome [4] | outcome [5] | Potency [6] | Potency [7] | Potency [8] | Potency [9]

Nc1ccc(N)cc1
inactive: max response [1] -3.68% | max response [2] -12% | outcome [4] | Potency [6] | Potency [7] | Potency [8] | Potency [9]

CCN(CC)Cc1nccn1-c1ccc([N+](=O)[O-])cc1C(=O)c1ccccc1Cl
inactive: max response [1] -4.42% | max response [2] -7.47% | outcome [4] | Potency [6] | Potency [7] | Potency [8] | Potency [9]

COC(=O)C1=CCCN(C)C1
inactive: max response [1] 6.89% and 12.1% | outcome [2] | outcome [3] | outcome [4] | Potency [6] | Potency [7] | Potency [8] | Potency [9] | outcome [10]

COc1ccc(CN2CCNCC2)c(OC)c1OC
inactive: max response [1] 5.8% | max response [2] 1.76% | outcome [4] | Potency [6] | Potency [7] | Potency [8] | Potency [9]

CCOC(=O)c1cncn1C(C)c1ccccc1 (centres undefined)
inactive: max response [1] 0.49% and 0.484% | max response [2] 1.83% and -0.636% | outcome [3] | outcome [4] | outcome [5] | Potency [6] | Potency [7] | Potency [8] | Potency [9]

CCCCC1C(=O)NC(=O)N(C2CCCCC2)C1=O (centres undefined)
inactive: max response [1] 2.39% | max response [2] -9.24% | outcome [4] | Potency [6] | Potency [7] | Potency [8] | Potency [9]

C[C@H]1CNCCc2ccc(Cl)cc21
inactive: max response [1] -14.3% | outcome [2] | outcome [3] | outcome [5] | Potency [6] | Potency [7] | Potency [8] | Potency [9] | outcome [10]
